Data published in the supplement of paper PMC10338343.
± gives the standard deviation.

test system: MILI (PIWIL2) piRISC loaded with L1MC piRNA (26 nt); assay: pre-steady-state target cleavage rate (min^-1); guide: L1MC piRNA 5'p-UAACUAAAUACUAUGCAAGCUGUAGG; MIWI and MILI are mouse PIWI proteins and EfPiwi is from a freshwater sponge; tags in brackets are library labels; higher = faster piRNA-guided slicing of the target; conditions: auxiliary factor: 500 nM mouse GTSF1
Summary of the method: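 Cleave-'n-Seq: a transcribed, DNA-blocked target RNA library (0.1 nM) was mixed with 1 nM active affinity-purified piRISC carrying one synthetic guide, with or without 500 nM GTSF1 partner protein, in HEPES–potassium acetate buffer at 33 °C for 0–8 or 0–960 min. Uncleaved targets were sequenced and normalised to depth and to weakly complementary targets. Three trials were pooled, and k3 was capped at 0.0001 min^-1. The pre-steady-state cleavage rate came from a burst-and-steady-state fit.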

Point of comparison: UCCUGGAUCAGCUUGCUAUGUAUUUAGUAA, “pre-steady-state target cleavage rate” value 0.00621 ± 0.0032. Against it:
- UCCUGGUACAGCUUGCAUAGUUUUUUCAAA — within error, 0.0153 ± 0.0075
- UCCUGGUACACGUUGCAUAGUAUUUAGUAA — higher, 0.166 ± 0.038
- UCCUGGAUCAGCUUGCAUUCUAUUUAGUAA — within error, 0.0151 ± 0.0057
- UCCUGGAUGUCGAUGCAUAGUAUGUAGUUA — higher, 0.0337 ± 0.0087
- UCCUCCUUGUGCUUGCAUAGUAUUUUCAAA — higher, 0.0192 ± 0.0073
- UCCUGGAUGAGCUUGCAUAGUAUUUACAAA — higher, 0.0638 ± 0.018
- UCCUGGUACAGCUUGCAUUGUAUUUACUUA — higher, 0.05 ± 0.015
- UCCUGGAACAGCUUGCAUAGUAUAUUCAAA — higher, 0.0758 ± 0.022
- UCCUGGAUCAGCUUGCAUAGUAUUUUCUAA — higher, 0.0634 ± 0.017
- UCCUGGAUGUCCUUGCAAAGUAUUUACUUA — higher, 0.0234 ± 0.0076
- UCCUGGAUGUCCUUGCAUAGUUAUUAGUUA — within error, 0.00901 ± 0.004
- UCCUGGAUGUCCUUGCAUAGUAUUUUCAUA — higher, 0.0192 ± 0.0081
- UCCUGGAACAGCUUGCAUAGUUUUUACUUA — higher, 0.0363 ± 0.011
- UCCUGCUACAGCUUGCAUAGUAAAAACAAA — higher, 0.0234 ± 0.01
- UCCUGGAUCACGAUGCAUAGUAUUUAGAAA — higher, 0.111 ± 0.017
- UCCUGGAUCACGAUGCAUAGUAUUUACAAA — higher, 0.0606 ± 0.015
- UCCUGGAUGUCCUUGCAUACUAUUUAGUAA — within error, 0.0148 ± 0.0062
- UCCUGGUACAGCUUGCUUAGUAUUUACAAA — higher, 0.0242 ± 0.009
- UCCUGGUACAGCUUGCAUUGUAUUUAGUAA — higher, 0.112 ± 0.024
- UCCUGGAUGUCGAACGAUAGUAUUUAGUAA [g3:g14:cont:t1A] — lower, < 0.0001
- UCCUGGUACUGCUUGCAUAGUAUUUAGAAA — within error, 0.0143 ± 0.0067
- UCCUGGAUGUGCUUGCUUAGUAUUUAGAUA — higher, 0.141 ± 0.032
- UCCUGGAUGUCGAAGCAUAGUAUUUAGAUA — within error, 0.00991 ± 0.0044
